# Hits are enriched below; roughly 9.4% of the tested compounds scored in any of these assays.
# SMN2 splice enh = SMN2 splice variant enhancement; HEK293 SMN2-luciferase splicing reporter, luminescence, 30-36 h; Potency, µM (titrated, usually from 46.1 µM), for the others: top-dose activity change, positive = activation, usual class: activators; 210,000 tested, 2.8% active; AID 1458; further: % of control where 0% means no effect; nearly all actives have a fitted effect of over 55% in size
#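 qHTS luciferase splicing reporter: luminescence rises when SMN2 exon 7 is included in transfected HEK293 cells. Compound exposure lasted 30-36 h at 37C, with 4.5 mM final sodium butyrate as control, followed by a ONE-Glo read.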
# ELG1 repair inh = blocks ELG1-dependent DNA repair in HEK293T cells. Potency, µM (top dose mostly 46.1 µM), for the others: at the highest dose activity change, negative = inhibition, usual class: inhibitors. HEK293T ELG1-luciferase reporter, luminescence, 16 h; DNA damage induced by 5-fluorouridine. 330,000 tested, 2.3% active; further: on the % scale 0 is the no-effect control and ±100 the full control effect; nearly all actives have a fitted effect of over 55% in size
#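 Cells (2,000 per well) received 5-fluorouridine plus test compound or DMSO and were incubated 16 hr at 37 °C, 5% CO2. Luciferase activity was read by luminescence 30 min after ONE-Glo addition; signal suppression marked inhibition of damage-induced ELG1 function.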
# FLuc counter = firefly luciferase modulation, counter-screen for miR-21 project; P08659; purified FLuc, Km substrates, luminescence inhibition; Potency, µM (highest dose often 57.5 µM), inactives show top-dose activity change, negative = inhibition, most hits filed as inhibitors; 360,000 tested, 6.9% active; AID 588342;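 further: plate controls were vehicle for no effect and reference inhibitor for full effect; nearly all actives have a fitted effect of over 55% in size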
# Target sequence (P08659 whole entry, looked up): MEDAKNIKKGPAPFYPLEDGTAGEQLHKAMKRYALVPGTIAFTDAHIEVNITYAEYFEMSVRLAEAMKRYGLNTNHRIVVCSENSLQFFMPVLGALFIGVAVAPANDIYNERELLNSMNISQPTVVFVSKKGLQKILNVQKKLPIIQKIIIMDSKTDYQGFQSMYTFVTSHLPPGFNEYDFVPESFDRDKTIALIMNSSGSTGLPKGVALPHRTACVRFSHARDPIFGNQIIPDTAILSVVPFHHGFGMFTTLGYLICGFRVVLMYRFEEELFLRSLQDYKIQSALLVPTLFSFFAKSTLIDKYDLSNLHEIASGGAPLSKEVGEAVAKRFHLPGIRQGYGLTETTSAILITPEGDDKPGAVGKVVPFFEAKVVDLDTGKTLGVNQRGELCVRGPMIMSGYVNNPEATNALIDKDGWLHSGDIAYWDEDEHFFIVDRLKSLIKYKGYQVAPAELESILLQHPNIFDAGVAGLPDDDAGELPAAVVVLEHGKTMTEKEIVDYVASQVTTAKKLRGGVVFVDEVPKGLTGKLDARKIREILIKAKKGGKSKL
#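 Purified P. pyralis luciferase, 10 nM final, with Km-level 10 uM D-luciferin and 10 uM ATP in 50 mM Tris acetate pH 7.5, 10 mM Mg acetate, 0.01% Tween-20, 0.05% BSA; 6-point qHTS titration about 60 µM downward; luminescence read.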
# NPC1 promoter act = NPC1 promoter activation | Huh7 NPC1 promoter luciferase reporter, 24 h | Potency, µM (highest dose often 9.22 µM), without a hit: at the highest dose activation, actives largely listed as activators | 320,000 tested, 2.4% active; further: % of control where 0% means no effect; nearly all actives have a fitted effect of over 60% in size
#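 Luciferase expression driven by the NPC1 promoter was measured in stably transfected Huh7 cells after a 24 h compound incubation, using a luciferase reagent and a luminescence read.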
# Rab9 promoter act = activators of Rab9 promoter; Huh7 Rab9 promoter-luciferase reporter, luminescence, 24 h; Potency, µM (series often up to 9.22 µM), without a hit: at the highest dose activation, negative = inhibition, usual class: activators; 320,000 tested, 2.8% active; further: % of control where 0% means no effect; nearly all actives have a fitted effect of over 60% in size
#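 Huh7 cells stably carrying a Rab9 promoter-luciferase reporter, 1500 cells per well in OP-MEM I with 10% FBS, treated with compound 24 hours at 37C. Luciferase activity read by luminescence after 10 minutes with Amplite reagent.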
# ELG1 genotox = genotoxicity induction in ELG1-luciferase HEK293T cells; HEK293T ELG1-luciferase reporter, luminescence, 16 h; 330,000 tested, 1.3% active; AID 504466; Potency, µM (series often up to 46 µM), for the others: at the top dose activity change, positive = activation, most hits filed as activators; further: % of control where 0% means no effect; nearly all actives have a fitted effect of over 60% in size
#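 Reporter readout depends on ELG1 protein level, which increases with genetic stress. After 16 hr compound exposure at 37 °C, luciferase activity was quantified using ONE-Glo.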
# * marks the source's active call; other numbers are inactive results; ? = inconclusive; . = no result given; [ ] = remark or other dose. The call rests on the fitted dose curve; in most records, active means well fitted curve in the direction sought with a large enough effect; inconclusive means small, poorly fitted or top-dose-only effect, or another doubt; inactive means no such curve, though single readings can be large; an effect the other way counts as inactive or inconclusive. Potency means the concentration at half of the fitted maximal effect.
SMILES,SMN2 splice enh,ELG1 repair inh,FLuc counter,NPC1 promoter act,Rab9 promoter act,ELG1 genotox
C=C(C)CSc1nnc2n(N)c(=O)c3ccccc3n12,18%,?,17µM*,20%,?,?
c1coc(-c2nnc(NC3=NCCC3)o2)c1,13µM*,?,19µM*,?,3.5µM*,16µM*
CCOc1cc(/C=N/Nc2nc(N3CCCC3)nc(N3CCCC3)n2)ccc1O,-9%,12µM*,-15%,-5%,1%,-2%
O=C(OCc1cc(=O)n2c(n1)sc1ccccc12)c1ccc(O)cc1,20µM*,?,?,9%,18%,?
O=C(N/N=C/c1ccc(O)cc1)c1cccc(C(F)(F)F)c1,6%,0%,?,0%,-3%,9%
O=C(NCCc1csc(-c2ccccc2)n1)c1c(F)cccc1Cl,-36%,18µM*,?,-4%,-7%,-8%
CCOc1ccc(Cn2c(CNS(=O)(=O)c3ccc(C(C)(C)C)cc3)nc3cccnc32)cc1,.,.,-3%,.,.,.
O=C(NCc1ccco1)c1ccc2c(c1)C(=O)c1ccccc1-2,-7%,?,?,4%,16%,15µM*
COC(=O)c1cc(=O)c(O)c2c(O)c(O)ccc2c1,-21%,.,.,.,.,.
COc1ccc(/C=C/C(=O)NC(=S)NNC(=O)c2ccco2)cc1,-1%,-28%,-15%,-8%,-2%,1%
COC(=O)c1c(C)[nH]c(/C=N/Nc2ccccc2)c1C,.,?,11µM*,1%,13%,?
COc1cc(C2C(C#N)=C(N)Oc3c2ccc2ccccc32)ccc1OCC(=O)Nc1cccc(C)c1 (stereo not drawn),-29%,9.2µM*,2%,-11%,-21%,-7%
COc1ccccc1-n1cnnc1SCC(=O)c1cc(C)n(Cc2cccs2)c1C,1%,10%,19µM*,16%,13%,14%
O=C(Nc1nnc(-c2cccnc2)o1)c1cccc([N+](=O)[O-])c1,-72%,18µM*,-17%,-2%,-3%,-12%
CC(=O)Nc1ccc2nc(SCC(=O)O)sc2c1,4%,13%,-20%,2%,-2%,-4%
O=C(CSc1ncnc2sc3c(c12)CCCC3)c1ccco1,13%,?,12µM*,15%,?,0%
Cc1nnc(C)c2c(C)n(-c3ccc4ncccc4c3)c(C)c12,-5%,-6%,-12%,-1%,-4%,-1%
Cc1ccc(/C=N/NC(=O)C[n+]2ccccc2)s1,.,?,-1%,0%,2%,7%
COC(=O)c1sc2c(c1C)c(=O)n(-c1ccccc1)c(=O)n2CC(=O)Nc1cccc(C)c1,.,.,3%,.,.,.
CC(=O)OC1CCC23CC1(C)CCC2C(C)(C)CC3OC(C)=O (stereo not drawn),-1%,.,.,.,.,.
C/C(=N\NC(=O)c1ccccc1O)c1ccc(NC(=O)c2ccccc2)cc1,.,?,21µM*,?,?,17%
COc1ccccc1-c1noc(CCC(=O)Nc2cc(C(F)(F)F)ccc2Cl)n1,-38%,-9%,19µM*,1%,8%,-16%
O=C(Nc1nccs1)c1ccc2c(c1)C(=O)N(Cc1cccnc1)C2=O,.,?,24µM*,1%,2%,-4%
COCCn1c(=O)c(-c2ccc(F)c(F)c2)nc2cncnc21,-9%,.,.,.,.,.
CCOC(=O)c1c(Nc2ccc(F)cc2)nnc(-c2ccccc2)c1-c1ccccc1,-27%,.,-3%,.,.,.
Cc1cc(C)nc(NC(=O)/C=C/c2ccccc2Cl)c1,13µM*,?,3µM*,?,?,?
Fc1ccccc1CSc1nnc(-c2cccs2)o1,13µM*,?,5.4µM*,1.8µM*,1.8µM*,8.2µM*
COc1ccccc1-c1cc(C(=O)N2CCCc3ccccc32)no1,4%,20%,?,2%,14%,9%

# Source: PubChem BioAssay
